Here are results for seven compounds from PubChem BioAssay (NCI).

Assay in all cases: NCI-60 one-dose screen, 48 h (100 = growth as untreated, 0 = no growth, -100 = all killed)
One assay concerns SR leukemia. Conditions: 10 µM unless noted.
For the next assay, the system named is RPMI-8226 leukemia. Conditions: 10 µM unless noted.
The subject of the next assay is OVCAR-8 ovarian. Conditions: 10 µM unless noted.
The test system of a further assay is OVCAR-5 ovarian. Conditions: 10 µM unless noted.
For a further assay, the system named is OVCAR-4 ovarian. Conditions: 10 µM unless noted.
The test system of a further assay is SK-OV-3 ovarian. Conditions: 10 µM unless noted.
The test system of another assay is IGROV1 ovarian. Conditions: 10 µM unless noted.
A further assay relates to OVCAR-3 ovarian. Conditions: 10 µM unless noted.
A further assay concerns HS 578T breast. Conditions: 10 µM unless noted.
For another assay, the system named is NCI/ADR-RES ovarian. Conditions: 10 µM unless noted.
The test system of a further assay is T-47D breast. Conditions: 10 µM unless noted.
For the next assay, the system named is BT-549 breast. Conditions: 10 µM unless noted.
In another assay the test system is MDA-MB-435 melanoma. Conditions: 10 µM unless noted.
Another assay has as its system SW-620 colon. Conditions: 10 µM unless noted.
The test system of a further assay is MCF7 breast.
The subject of a further assay is HCT-116 colon. Conditions: 10 µM unless noted.
Another assay concerns HCC-2998 colon. Conditions: 10 µM unless noted.
The test system of another assay is KM12 colon. Conditions: 10 µM unless noted.

This is part of a sample that, as a whole, favours compounds with a hit. Of some 83,000 tested, about 20% had one in any assay.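 Note: values are percent growth. 100 is the growth of untreated cells, values between 100 and 0 indicate rising inhibition; between -100 and 0 indicates cell death.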 Values without a mark were called inactive. Calls of active or inactive are those of the source. How the source made its calls: active means growth percent below 10; inactive means the rest.

As to `N#CSCc1c(Cl)cccc1Cl`, the growth was 59.5% with SR leukemia; 47.7% in the assay with RPMI-8226 leukemia; 100% in the assay with OVCAR-8 ovarian; 106% in the assay with OVCAR-5 ovarian; 35.2% in the assay with OVCAR-4 ovarian; 96.6% in the assay on SK-OV-3 ovarian. In addition, the growth in the assay with IGROV1 ovarian is 11.5%; in the assay with OVCAR-3 ovarian, 4.78% (active); with HS 578T breast it was 80.6%; with NCI/ADR-RES ovarian it was 95.4%; in the assay with T-47D breast it was 79.9%; with BT-549 breast it was 88.4%. Besides, the growth in the assay on MDA-MB-435 melanoma was 29.6%; in the assay with SW-620 colon, 34.7%; with MCF7 breast (10 µM), 33.3%; with HCT-116 colon, 4.1% (active); with HCC-2998 colon, 70%; in the assay with KM12 colon, 48.1%.

As to `Nc1nc(N)c2c(ccc3c2ccn3Cc2cccc([N+](=O)[O-])c2)n1`, the growth in the assay with SR leukemia is 110%; with RPMI-8226 leukemia it was 19.4%; in the assay with OVCAR-8 ovarian, -54.4% (active); in the assay on OVCAR-5 ovarian, -96.9% (active); in the assay on OVCAR-4 ovarian it was -79.2% (active); with SK-OV-3 ovarian it was -100% (active). In addition, the growth in the assay on IGROV1 ovarian is -90% (active); in the assay with OVCAR-3 ovarian it was -93.9% (active); in the assay with HS 578T breast, -58.2% (active); with NCI/ADR-RES ovarian, 22.5%; in the assay on T-47D breast, -67% (active); in the assay on BT-549 breast, -91.4% (active). Moreover, the growth with MDA-MB-435 melanoma was -93.4% (active); in the assay on SW-620 colon, -91.8% (active); in the assay on MCF7 breast (10 µM), -79.2% (active); in the assay on HCT-116 colon it was -84.9% (active); in the assay with HCC-2998 colon it was -86% (active); in the assay with KM12 colon it was -92.3% (active).

As to `CN(C)C(=O)SC1=C(c2c(Cl)cccc2Cl)C(=O)c2ccccc21`, the growth was -36.3% (active) with SR leukemia; -2.59% (active) with RPMI-8226 leukemia; 51.7% with OVCAR-8 ovarian; 106% in the assay on OVCAR-5 ovarian; -11.6% (active) in the assay with OVCAR-4 ovarian; 110% with SK-OV-3 ovarian. In addition, the growth in the assay with IGROV1 ovarian is 119%; in the assay with OVCAR-3 ovarian, -81.5% (active); in the assay with HS 578T breast, 21.4%; in the assay with NCI/ADR-RES ovarian, 99.1%; with T-47D breast it was -71.9% (active); in the assay on BT-549 breast, 87.2%. The growth was -13% (active) with MDA-MB-435 melanoma; -83.9% (active) with SW-620 colon; -43.6% (active) in the assay on MCF7 breast (10 µM); -64.6% (active) with HCT-116 colon; 114% in the assay with HCC-2998 colon; 99.4% in the assay with KM12 colon.

For `O=C1c2ccccc2C(=O)c2sc(Nc3cccc(Cl)c3)nc21`, the growth in the assay on SR leukemia was 2.67% (active); with RPMI-8226 leukemia it was 2.31% (active); in the assay on OVCAR-8 ovarian, 1.49% (active); in the assay on OVCAR-5 ovarian it was -67.4% (active); in the assay with OVCAR-4 ovarian, -9.21% (active); in the assay with SK-OV-3 ovarian it was 86.9%. In addition, the growth with IGROV1 ovarian is 0.883% (active); in the assay with OVCAR-3 ovarian, -34.3% (active); in the assay with HS 578T breast, -8.09% (active); in the assay on NCI/ADR-RES ovarian, -16.9% (active); with T-47D breast it was 16%; with BT-549 breast, 61.5%. In addition, the growth was -83.5% (active) with MDA-MB-435 melanoma; -54.6% (active) with SW-620 colon; -59% (active) in the assay with MCF7 breast (10 µM); -29.9% (active) in the assay on HCT-116 colon; -34.3% (active) with HCC-2998 colon; 24.6% in the assay on KM12 colon.

As to `COC(=O)c1nc(=S)[nH]c(C(=O)OC)c1C(=O)c1ccc2ccccc2c1`, the growth in the assay on SR leukemia was 93.5%; in the assay with RPMI-8226 leukemia, 103%; with OVCAR-8 ovarian it was 107%; with OVCAR-5 ovarian, 101%; in the assay with OVCAR-4 ovarian it was 96.9%; in the assay with SK-OV-3 ovarian it was 101%. Further, the growth in the assay with IGROV1 ovarian is 98.5%; in the assay on OVCAR-3 ovarian it was 109%; with HS 578T breast it was 103%; in the assay with NCI/ADR-RES ovarian it was 106%; with T-47D breast it was 86.5%; with BT-549 breast it was 131%. Besides, the growth was 104% with MDA-MB-435 melanoma; 101% with SW-620 colon; 94.4% in the assay with MCF7 breast (10 µM); 107% in the assay on HCT-116 colon; 113% with HCC-2998 colon; 107% with KM12 colon.

Turning to `C/C=C1\SC(=S)NC1=O`, the growth with SR leukemia is 101%; in the assay on RPMI-8226 leukemia, 101%; in the assay with OVCAR-8 ovarian it was 103%; in the assay on OVCAR-5 ovarian it was 94.9%; with OVCAR-4 ovarian, 101%; in the assay with SK-OV-3 ovarian, 92.4%. For the same compound, the growth in the assay on IGROV1 ovarian was 105%; in the assay with OVCAR-3 ovarian it was 111%; in the assay on HS 578T breast, 104%; in the assay with NCI/ADR-RES ovarian it was 107%; in the assay with T-47D breast it was 92.6%; in the assay on BT-549 breast, 95.7%. Further, the growth in the assay with MDA-MB-435 melanoma was 101%; in the assay on SW-620 colon it was 112%; in the assay with MCF7 breast (10 µM), 86.9%; with HCT-116 colon, 96.9%; with HCC-2998 colon, 85%; in the assay with KM12 colon, 106%.

Turning to `N[C@H](C(=O)O)[C@@H]1CC(Cl)=NO1`, the growth in the assay with SR leukemia was 21.2% [20 µM]; in the assay on RPMI-8226 leukemia it was 28.9% [20 µM]; with OVCAR-8 ovarian, 30.3% [20 µM]; in the assay with OVCAR-5 ovarian, 28.4% [20 µM]; in the assay with OVCAR-4 ovarian it was 48.1% [20 µM]; with SK-OV-3 ovarian, 34.1% [20 µM]. The growth with IGROV1 ovarian was 10.8% [20 µM]; in the assay on OVCAR-3 ovarian, 32.4% [20 µM]; with HS 578T breast it was 27.2% [20 µM]; with NCI/ADR-RES ovarian, 28.4% [20 µM]; in the assay on T-47D breast it was 37.4% [20 µM]; in the assay with BT-549 breast it was 27.3% [20 µM]. Further, the growth in the assay on MDA-MB-435 melanoma is 29.6% [20 µM]; in the assay with SW-620 colon it was 10.2% [20 µM]; in the assay with MCF7 breast (20 µM) it was 12.3%; in the assay with HCT-116 colon it was 14.1% [20 µM]; in the assay with HCC-2998 colon, 34.7% [20 µM]; with KM12 colon, 18.2% [20 µM].
